system: STK39; conditions: Compound Concentration (nM):1000
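Note: KINOMEscan scanMAX binding as percent activity remaining versus control; lower means stronger binding.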

Percent Control, inactive:
COc1cc(C=NNc2ncnc3c2cnn3-c2ccccc2)ccc1O [GW513184X] 100%
CCS(=O)(=O)c1ccc(OC)c(Nc2ncc(-c3cccc(OC)c3)o2)c1 [GW580509X] 100%
Cl.O=C(Nc1ccc(Oc2ccc3[nH]c(NC(=O)c4ccco4)nc3c2)cc1)Nc1cc(C(F)(F)F)ccc1F [GW683134A] 100%
CN1CCN(C(=O)c2ccc(NC(=O)Nc3ccc(N(C)c4ccnc(Nc5ccc(CS(C)(=O)=O)cc5)n4)cc3)cc2)CC1.Cl [GW830263A] 79%
COc1cc(N2CCN(C(C)C)CC2)ccc1Nc1nc(Nc2ccc(F)cc2C(=O)NC[C@@H](O)CO)c2cc[nH]c2n1 [GSK1392956A] 65%
C[C@@H](Oc1cc(-n2cnc3ccc(OC4CCN(C)CC4)cc32)sc1C(N)=O)c1ccccc1Cl [GSK579289A] 83%
COc1ccc2cc(-c3c(-c4ccncc4)nc(-c4ccc(S(C)(=O)=O)cc4C)n3C)ccc2c1 [SB-633825] 66%
COC(=O)Nc1nc2ccc(Oc3ccc(NC(=O)Nc4cc(C(F)(F)F)ccc4F)cc3)cc2s1.Cl [GW693917A] 87%
CN(C)CCNC(=O)Nc1ccc(N(C)c2ccnc(Nc3ccc(CS(C)(=O)=O)cc3)n2)cc1.Cl [GW830900A] 78%
COc1cc(/C=N/Nc2ncnc3[nH]ncc23)ccc1O [GW578748X] 60%
COc1cc2ncn(-c3cc(O[C@H](C)c4ccccc4Cl)c(C(N)=O)s3)c2cc1OC [GSK237701A] 94%
CN(C)c1cc2c(Nc3ccc4c(cnn4Cc4ccccc4)c3)ncnc2cn1 [GW282974X] 95%
Cl.O=S1CCN(Cc2ccc(-c3ccc4ncnc(Nc5ccc(OCc6ccccc6)c(F)c5)c4c3)o2)CC1 [GW576924A] 100%
CCc1ccc(Oc2nccc(-c3c(-c4ccc(F)cc4)ncn3C3CCNCC3)n2)cc1 [SB-242719] 81%
Nc1ncnc2occ(-c3ccc(NC(=O)Nc4cc(C(F)(F)F)ccc4F)cc3)c12 [GW770249X] 100%
Cl.O=C(O[C@H]1CN[C@H](C#Cc2cc3ncnc(Nc4ccc5c(cnn5Cc5ccccc5)c4)c3s2)C1)N1CCOCC1 [GSK200398A] 83%
Cl.c1ccc(Cc2nc3ccc(Nc4ncnc5ccccc45)cc3[nH]2)cc1 [GR269666A] 100%
COc1ccc2c(-c3ccnc(Nc4cccc(OC(F)(F)F)c4)n3)cnn2n1 [GW810372X] 86%
COc1cccc(-c2c[nH]c3c(N/N=C/c4ccncc4)ncnc23)c1 [GW814408X] 100%
CCn1c(-c2nonc2N)nc2c(C#CC(C)(C)O)nc(OCCNC)cc21.Cl [GSK949675] 98%
NS(=O)(=O)c1ccc(Nc2ncc(-c3ccccc3)o2)cc1 [GW572399X] 100%
COc1ccc(COc2ccc(Cc3cnc(N)nc3N)cc2OC)cc1 [GW632580X] 91%
CC(C)COC(=O)c1ccc2c(c1)/C(=C/Nc1ccc(S(N)(=O)=O)cc1)C(=O)N2 [GW416981X] 100%
Cl.O=C(Nc1ccc(Oc2ccc3[nH]c(NC(=O)c4ccccc4)nc3c2)cc1)Nc1cc(C(F)(F)F)ccc1F [GW709042A] 100%
COc1cccc(-n2ncc3c(N/N=C/c4ccncc4)ncnc32)c1 [GW784752X] 100%
NS(=O)(=O)c1ccc(N/N=C2\C(=O)Nc3ccc(Cl)cc32)cc1 [GW280670X] 100%
O=C(Nc1n[nH]c2nc(-c3ccc(O)cc3)c(Br)cc12)C1CC1 [SB-725317] 99%
CC1=C(C(=O)Nc2ccc3[nH]ncc3c2)C(c2ccc3ccccc3c2)CC(=O)N1 (stereo not shown) [GSK270822A] 71%
Cc1cc(O)cc(C)c1/C=C/c1cncc(C(N)=O)c1 [GW435821X] 100%
NS(=O)(=O)c1ccc(N/N=C2\C(=O)Nc3ccc(C(=O)NCc4ccncc4)cc32)cc1 [GW300657X] 74%
C/C(Nc1ccc(S(N)(=O)=O)cc1)=C1/C(=O)Nc2ccccc21 [GW335962X] 64%
CC1=C(C(=O)Nc2ccc3[nH]ncc3c2)C(c2ccc(Cl)c(Cl)c2)CC(=O)N1 (stereo not shown) [GSK299115A] 81%
CCS(=O)(=O)c1ccc(OC)c(Nc2ncc(-c3cccc(F)c3)o2)c1 [GW621970X] 100%
COc1ccccc1-c1cc(/C=C2\C(=O)Nc3ncc(Br)cc32)cc(Br)c1O [GW442130X] 67%
NS(=O)(=O)c1ccc(N/N=C2\C(=O)Nc3ccc(C(=O)NCCc4c[nH]cn4)cc32)cc1 [GW300660X] 100%
O=C1Nc2ccc(C(=O)c3ccco3)cc2C1=Cc1cc(Cl)c(O)c(Cl)c1 [GW406108X] 81%
COc1cc(C)c(N(C)C(=O)CN(C)C)cc1Nc1nc(Nc2cccc(F)c2C(N)=O)c2cc[nH]c2n1 [GSK2219385] 81%
NS(=O)(=O)c1ccc(N/N=C2\C(=O)Nc3ccc(-c4cnco4)cc32)cc1 [GW276655] 88%
COc1ccc2[nH]c3c4[nH]c5ccc(OC)cc5c4c4c(c3c2c1)C(=O)NC4=O [GW296115X] 100%
COc1cc2ncnc(Nc3ccc4c(cnn4Cc4ccccc4)c3)c2cc1OC.Cl [GW282449A] 100%
